From PubChem BioAssay
Calls of active or inactive are those of the source.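 The calls were made as follows: active = inhibition above 50%; inactive = the rest.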

Experiment: HepG2 cytotoxicity, primary screen, cytotoxicity control for P. falciparum antimalarial project, cell-based, ATP luminescence (AID 2303);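 also: 0% = DMSO wells and 100% = digitonin-killed cells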
Details: HepG2 viability, 24-48 h, at 10 µM, stronger effect = higher value

| SMILES | inhibition |
| --- | --- |
| CC(C)N1CCN(C(CN2CCN(CCCOc3ccccc3-c3ccccc3)CC2)c2ccc(F)cc2)CC1 (centres undefined) | 98% (active) |
| Cc1cc(OCCCN2CCC(NS(=O)(=O)c3cc(Br)c(Cl)s3)CC2)c2ccccc2n1 | 5% (inactive) |
| Cc1nnsc1C(=O)Nc1ccc(-c2ccc(-c3nc4c(C)cccc4[nH]3)s2)cc1 | 63% (active) |
| CN(C)CCCNc1ncnc2c1[nH]c1ccc(Cl)cc12 | 2% (inactive) |
| Cc1cc(N)cc2[nH]c(-c3ccc(N)cc3)nc12 | -7% (inactive) |
| O=C(Nc1cccc(CN2CCN(C(=O)c3cccc(F)c3)CC2)c1)c1cccs1 | 17% (inactive) |
| OCCN1CCN(C(=S)Nc2ccccc2)CC1 | 6% (inactive) |
| CC(=O)Oc1c(C2CCN(CCCCNC(=O)c3ccc(NC(=O)c4ccc(Cl)cc4)cc3)CC2)ccc2ccccc12 | 24% (inactive) |
| CCOC(=O)c1c(CNc2ccncc2)n(C)c2cc(Br)c(OC(C)=O)cc12 | -3% (inactive) |
| O=C(Nc1ccccc1N1CCOCC1)c1ncoc1-c1ccccc1C(F)(F)F | -2% (inactive) |
| Cc1nc(-c2cccc(Nc3nccc(NCC(O)c4ccc(C(F)(F)F)cc4)n3)c2)cs1 (centres undefined) | 33% (inactive) |
| OCc1c(Cl)cc(Cl)cc1CNCCCNc1nc2ccccc2[nH]1 | -6% (inactive) |
| COC(=O)c1cccc(CNCc2cccc(-c3cccc(-c4nc5ccc(F)cc5[nH]4)c3)c2)c1 | 27% (inactive) |
| CC(C)(C)c1ccc(OC(=O)c2ccc(NC(=O)N[C@@H](Cc3ccc(O)cc3)C(=O)NC3CCN(Cc4ccc(O)cc4)C3)cc2)cc1 (some centres undefined) | 0% (inactive) |
| CN1CCC(N(Cc2ccc(-c3ccc(C(F)(F)F)cc3)cc2)C(=O)Cn2cc(Cc3cnn(C)c3)c(=O)nc2SCc2cccc(F)c2F)CC1 | 68% (active) |
| c1ccc2c(CNc3ccnc(NCc4cccc5ccccc45)n3)cccc2c1 | 51% (active) |
| O=C(Nc1cccc(CN2CCN(Cc3ccc(O)cc3)CC2)c1)c1cc2ccccc2s1 | 15% (inactive) |
| CC(=O)Nc1ccc(C(=O)Nc2ccc(-c3csc(-c4nc5ccccc5[nH]4)c3)cc2)cn1 | 11% (inactive) |
| CC1(C)N=C(N)N=C(N)N1OCc1ccc(-c2ccccc2)cc1 | 64% (active) |
| Cc1ccc2c(NN=Cc3cccc(Cl)c3)cc(C)nc2c1 | 50% (active) |

| SMILES | inhibition |
| --- | --- |
| COc1ccc2nccc([C@@H](O)CN3CCC(NCc4cc5cc(C)ccc5s4)CC3)c2c1 | 13% (inactive) |
| Cc1cccc2sc(N(CCCn3ccnc3)C(=O)C=Cc3cccs3)nc12 | -6% (inactive) |
| O=C(NCCCCN1CCC(c2ccc3c(c2OCC(O)c2ccc(Cl)cc2)CCCC3)CC1)c1ccc(-c2ccc(C(F)(F)F)cc2)cc1 (centres undefined) | 100% (active) |
| OC(CNCCc1ccccc1)Cn1c2ccc(Cl)cc2c2cc(Cl)ccc21 (centres undefined) | 53% (active) |
| Cc1cc(N(C)C2CCN(CC3CCCCC3)C2)nc(Nc2ccc(Cl)cc2)n1 (centres undefined) | -3% (inactive) |
| COc1ccc(CN2CCC(NCc3ccc(C(F)(F)F)cc3)CC2)cc1 | 37% (inactive) |
| O=C(Cc1ccccc1)NC(CCN1CCC(N(C2CC2)S(=O)(=O)c2cccc(C(F)(F)F)c2)CC1)c1ccc(Cl)c(Cl)c1 (centres undefined) | 19% (inactive) |
| COc1cccc(C(=O)NC(c2ccc(Cl)cc2Cl)c2cc(Cl)c3cccnc3c2O)c1 (centres undefined) | 37% (inactive) |
| O=C(Nc1ccc(N2CCN(C(=O)C=Cc3ccccc3)CC2)c(Cl)c1)c1ccc([N+](=O)[O-])o1 | 98% (active) |
| CCCN1CCN(CCCNC(=O)c2cc3c(-c4ccc(Cl)cc4)nn(C)c3s2)CC1 | 46% (inactive) |
| Cn1nccc1C(=O)NCCNCc1ccc(-c2ccc(-c3nc4ccc(F)cc4[nH]3)cc2)cc1 | 28% (inactive) |
| O=C(Nc1ccc(Cl)c(-c2nc3ccccc3[nH]2)c1)c1ccc(-c2ccc(Cl)cc2)o1 | 16% (inactive) |
| COc1cc(N(Cc2ccccc2C)S(=O)(=O)Cc2ccccc2[N+](=O)[O-])c(OC)cc1Cl | 16% (inactive) |
| Cc1onc(-c2ccccc2)c1C(=O)Nc1nc(-c2ccccn2)nc2ccsc12 | 23% (inactive) |
| N#Cc1cc(C(=O)Nc2ccccc2)c(N)nc1SCC(=O)Nc1ccc(Br)cc1 | 11% (inactive) |
| O=C(Nc1ccc(Oc2ccccc2)cc1)N[C@H]1CCN(Cc2ccc(OCCCN3CCCCC3)cc2)C1 | 13% (inactive) |
| CCOC(=O)NC1=NC(C)(C)N(OCCCOc2cc(Cl)c(Cl)cc2Cl)C(N)=N1 | 63% (active) |
| Cc1ccc(/C=C/C(=O)NC2CCC(N3CCC(c4ccccc4C)CC3)CC2)cc1F (centres undefined) | 51% (active) |
| Cc1ccc(CNC(=O)[C@H](CCCN)Nc2cc(C)nc(NCC3CCCCC3)n2)cc1 | 1% (inactive) |
